Experiment: binders from COS7 lysate, DM2A8 probe, primary screen, torsin A project, cell lysate, small-molecule microarray, fluorescence 635/667 (AID 1065)
Conditions: higher = more signal, COS7 lysate expressing mutant human TOR1A

Row | Structure (SMILES) | composite z-score
1 | CCCCC(=C=CC[C@H](O)c1cccc(OCCO)c1)C[C@H](O)COCc1ccccc1 | 0.284
2 | COC(=O)c1ccc(OC)c(/C=C\CC(CCc2ccccc2)OC(=O)c2ccncc2)c1 (centres undefined) | 0.767
3 | COc1ccc([Si](C)(C)[C@H]2[C@H](CC(=O)N3CCC[C@H]3CO)O[C@@]3(C(=O)N(Cc4ccc(N5C(=O)c6cccc7cccc5c67)cc4)c4ccccc43)[C@@H]2C)cc1 | 0.623
4 | COc1cc(NN2C(C(O)c3ccc(I)cc3)C=CC3C(=O)N(C)C(=O)C32)cc(OC)c1OC (centres undefined) | -0.363
5 | C=CCC(OC(C)=O)[C@@H]1[C@@H](N(Cc2ccc(-c3ccccc3)cc2)C(=O)c2cccc3ccccc23)c2cc(OCCCO)ccc2N1C(=O)c1ccc2ccccc2n1 (some centres undefined) | 0.113
6 | C=CCC(OC(C)=O)[C@@H]1[C@@H](N(Cc2cccc3ccccc23)C(=O)Cc2ccc(F)cc2)c2cc(OCCCO)ccc2N1C(=O)Cc1ccc(OC)cc1 (some centres undefined) | 0.202
7 | O=C1O[C@H](c2ccccc2)[C@H](c2ccccc2)N2[C@H]1[C@@H](C(=O)N1CCN(c3ncccn3)CC1)[C@]1(C(=O)Nc3ccc(C#CCCO)cc31)[C@H]2c1ccccc1OCCO | 0.851
8 | COC(=O)[C@@]1(Cc2ccccc2)[C@H]2c3cc(C(=O)N4CCCC4)n(CCO)c3C[C@H]2CN1C(=O)c1ccccc1 | 2.52
9 | COCCCNC(=O)[C@@]1(Cc2ccccc2I)c2ccccc2C(=O)N(Cc2ccccc2Cl)[C@H]1c1ccc(CO)cc1 | 0.229

From PubChem BioAssay
